The sample as a whole holds a higher share of hits than the screen did.
ST2 IL33 inh: inhibitors of human ST2 (IL1RL1) binding to IL-33, primary screen, biochemical, AlphaLISA; 78,000 tested, 2.3% active; inhibition, % for hits at 17 µM; AlphaLISA ST2-Fc/biotin-IL-33 interaction, 1 h; in the data active = inhibition above about 30%
Target sequence (Q01638 whole entry, looked up): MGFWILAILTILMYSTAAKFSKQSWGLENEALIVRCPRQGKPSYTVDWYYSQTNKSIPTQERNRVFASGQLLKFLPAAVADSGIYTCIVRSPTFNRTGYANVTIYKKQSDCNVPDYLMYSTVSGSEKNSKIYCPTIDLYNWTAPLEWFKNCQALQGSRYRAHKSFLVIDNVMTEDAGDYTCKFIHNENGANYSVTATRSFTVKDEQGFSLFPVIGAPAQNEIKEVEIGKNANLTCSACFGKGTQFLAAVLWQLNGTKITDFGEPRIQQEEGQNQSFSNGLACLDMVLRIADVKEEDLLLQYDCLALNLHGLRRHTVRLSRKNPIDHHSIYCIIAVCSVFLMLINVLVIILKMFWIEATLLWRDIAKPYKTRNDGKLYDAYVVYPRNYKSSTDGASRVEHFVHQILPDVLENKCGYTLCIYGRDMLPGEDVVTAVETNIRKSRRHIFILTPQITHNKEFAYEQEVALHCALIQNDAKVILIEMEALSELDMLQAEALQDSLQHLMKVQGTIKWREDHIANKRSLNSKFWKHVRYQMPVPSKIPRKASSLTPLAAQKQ
The depositor's hits bear a star; i = inactive; ! = not confirmed by another sample.

SMILES	ST2 IL33 inh
Cc1ccccc1-n1cc(-c2ccnc(NC3CCNCC3)n2)cn1	i
O=C(c1ccc2nc3sc4c(c3c(=O)n2c1)CCCC4)N1CCN(c2ccccc2)CC1	31%*
COc1ccc(C=Nc2sc3c(c2C#N)CCC(C)C3)cc1OC (stereo not drawn)	39%*
Cc1cc(C)n(CCC(=O)N(C)Cc2cc(C(C)(C)C)n[nH]2)c(=O)n1	i
Cc1ccc(/C=c2\sc3nc(-c4ccc(OC(C)C)cc4)nn3c2=O)o1	i
CCc1ccc(N2C(=O)Nc3ccc(Br)cc3C2(O)C(=O)NCCCN(C)C)cc1 (stereo not drawn)	i
Cn1c(=O)c2c(nc(NCCOCCO)n2Cc2ccc(Cl)cc2Cl)n(C)c1=O	i
CCCCN(C)Cc1cccc(O)c1	i
N#CC1=C(N)Oc2nc[nH]c(=O)c2C1c1ccccc1Cl (stereo not drawn)	94%*
Cc1cccc(N2CCN(C(=O)c3cccn4c(=O)c5c6c(sc5nc34)CCCC6)CC2)c1C	i
Cc1nc(-c2c(C)[nH]c3ccccc23)cs1	36%*
CC(c1ccc(-c2[nH]cnc2-c2ccccc2)cc1)N(C)C (stereo not drawn)	i
Cc1ccc(C)c(OCC(=O)NCc2cccnc2)c1	i
O=c1c2cnn(-c3ccccc3)c2ncn1Cc1ccc(Cl)cc1	i
Oc1ccccc1-c1nnc2n1N=C(c1ccc(Cl)cc1)CS2	i
CCN(CC)CCCNS(=O)(=O)c1cc(Br)cc2c1N(C(=O)C1CC1)CC2	i
CCC(C)NC(=O)C1(C)CCC(=O)N1CCc1ccc(C)cc1 (stereo not drawn)	i
COC(=O)c1ccc(C2C3=C(CCCC3=O)Nc3nc(SCc4ccccc4)nn32)cc1 (stereo not drawn)	i
COc1ccc(CCN2CC(NCc3nc(C)c(C)nc3C)CC2=O)cc1 (stereo not drawn)	i
O=C(O)c1ccccc1NC(=O)c1cc2cc(Br)cc(Br)c2oc1=O	i
COc1cccc(CNC(=O)CN2CCCN(Cc3ccc(C)cc3)S2(=O)=O)c1	i
COc1ccc2nc(C)cc(Nc3ccccc3OC)c2c1	i
COc1ccc(CCn2cnc3sc4c(c3c2=N)CCCC4)cc1OC	i
O=C(CSc1ccc2nnc(-c3cccnc3)n2n1)N1CCCC(c2ccccc2)CC1 (stereo not drawn)	36%*
Cc1ccc(SC(C)C(=O)NCc2cnn3ccccc23)cc1 (stereo not drawn)	i
SMILES	ST2 IL33 inh
COc1cccc2ccc(C3C(=O)c4ccccc4C3=O)nc12	i
O=C(Cn1c2ccccc2c(=O)c2ccccc21)Nc1ccccc1F	i
CCOc1ccc(N=C2S/C(=C\c3ccc(N(C)C)cc3)C(=O)N2CC)cc1	56%*
O=C(Nc1ccc2nc(-c3ccco3)c(-c3ccco3)nc2c1)N1CCOCC1	36%*
CCCCC1(C)OC(=O)C(=Cc2ccc(Br)o2)C(=O)O1 (stereo not drawn)	73%*
COc1ccc(C(=O)N[C@H]2CC[C@]3(C)CCC([C@H](C)C(=O)N(C)Cc4cccnc4)[C@H](O)[C@H]3[C@@H]2C)cc1 (stereo partly drawn)	53%*
O=[N+]([O-])c1ccc(S(=O)(=O)Nc2ccccc2)cc1	i
Cc1nc(-c2ccc([N+](=O)[O-])cc2)cs1	i
c1cncc(CN2CCC(N3CCCCCC3)CC2)c1	i
Cc1ncc2c(c1CNC(=O)/C=C/c1cccs1)CCN(C(=O)c1ccc(-n3cccn3)cc1)C2	i
Cc1ccc(NS(=O)(=O)c2cc(Br)cc3c2N(C(=O)C2CC2)CC3)cc1F	i
COc1ccc(C2=C/C(=C\c3ccc(C)o3)C(=O)O2)cc1	i
CCN(CC)c1ccc(C=C2C(=O)OC(C)(C(C)(C)C)OC2=O)cc1 (stereo not drawn)	43%*
CC1=NN(C(=O)c2cccc(Br)c2)C(O)(c2ccncc2)C1 (stereo not drawn)	i
COc1ccc(/C=C/C#N)cc1	i
CC1=NN(c2ccc(I)cc2)C(=O)/C1=C/c1ccc(N(C)C)cc1	38%*
Cc1ccccc1C(=O)NCc1cccc(CNC(=O)c2ccccc2C)c1	i
Cc1n[nH]c(C)c1CNC(=O)CC(c1cccc(Cl)c1)c1ccccc1O (stereo not drawn)	i
COc1ccc(NC(=O)NC2CCCN(C3CCCCCC3)C2)cc1OC (stereo not drawn)	i
Cc1ccc(C2C(C#N)=C(N)OC3=C2C(=O)CCC3)o1 (stereo not drawn)	i
COc1ccc(CNC(=O)C2CCCN2c2nnc(N3CCCC3=O)s2)cc1OC (stereo not drawn)	i
Brc1ccc(C2=CSC3=NCCN23)cc1	i
O=C(NC1CCCC1)c1cc(-c2cccs2)on1	i
